# Target: Estrogen receptor beta (Homo sapiens) (UniProt Q92731)
# Assay: displacement of fluorescent estrogen from ERbeta – cell-based, Cos7 ERbeta-GFP, flow cytometry, primary screen (AID 1210);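 note: 0% = DMSO vehicle wells and 100% = complete loss of labeled estradiol signal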
# Settings: fluorescent estrogen binding, ligand binding inhibition, at 0.1 µM, stronger effect = higher value
# Estrogen receptor beta (Homo sapiens), sequence (Q92731 whole entry, looked up): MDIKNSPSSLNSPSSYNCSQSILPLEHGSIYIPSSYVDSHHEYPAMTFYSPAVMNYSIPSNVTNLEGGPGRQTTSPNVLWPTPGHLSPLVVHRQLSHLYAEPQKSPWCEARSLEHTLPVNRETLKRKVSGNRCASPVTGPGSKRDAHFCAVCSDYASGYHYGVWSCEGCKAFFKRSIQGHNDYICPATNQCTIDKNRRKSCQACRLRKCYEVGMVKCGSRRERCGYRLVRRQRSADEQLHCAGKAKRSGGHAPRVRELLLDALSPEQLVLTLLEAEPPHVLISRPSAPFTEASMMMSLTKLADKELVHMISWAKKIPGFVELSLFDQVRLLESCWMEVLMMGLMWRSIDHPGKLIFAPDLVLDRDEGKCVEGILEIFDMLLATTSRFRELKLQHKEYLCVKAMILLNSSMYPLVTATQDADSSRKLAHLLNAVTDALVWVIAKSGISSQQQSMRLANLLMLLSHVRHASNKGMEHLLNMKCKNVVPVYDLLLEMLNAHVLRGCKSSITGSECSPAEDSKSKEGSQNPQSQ
row,Structure (SMILES),inhibition [%]
1,O=C(O)c1cccc2c1NC(c1cccc([N+](=O)[O-])c1)C1CC(Sc3ccccc3[N+](=O)[O-])C(Cl)C21 (centres undefined),11
2,C[C@H]1CCC[C@@H](O)CCC/C=C/c2cc(O)cc(O)c2C(=O)O1,62
3,CC(=O)c1ccc2c(c1)C1C(Cl)C(Sc3ccccc3[N+](=O)[O-])CC1C(c1ccccc1[N+](=O)[O-])N2 (centres undefined),6
4,COc1ccc(Cn2c(N)c(C(=O)NCc3ccco3)c3nc4ccccc4nc32)cc1,13
5,CCOc1ccccc1N1C(=O)NC(=O)C(CCc2ccncc2)(CCc2ccncc2)C1=O,35
6,NC(=O)c1ccc(N=Nc2c(O)[nH]c(=O)[nH]c2=O)cc1,17
7,O=C(O)c1ccc2c(c1)C1C(Cl)C(Sc3ccccc3[N+](=O)[O-])CC1C(c1cccc([N+](=O)[O-])c1)N2 (centres undefined),6
8,Cc1ccc(S(=O)(=O)Cc2ccc(C(=O)N3CCC4(CC3)OCCO4)o2)cc1,7
9,CC(=O)c1ccc2c(c1)C1C(Cl)C(Sc3ccccc3[N+](=O)[O-])CC1C(c1ccccc1)N2 (centres undefined),22

# From PubChem BioAssay AID1210 (NMMLSC, 2008)
